KAT2A inh = inhibitors of human GCN5L2 histone acetyltransferase; GCN5L2 HAT assay, ThioGlo1 CoA-SH fluorescence; Potency, µM (top dose mostly 58.9 µM), inactives show at the highest dose activity change, negative = inhibition, hits mostly inhibitors; 390,000 compounds, 0.21% hits; AID 504327
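Titration-based screen in which CoA formation is detected via maleimide probe ThioGlo1 (50uM) turning fluorescent on thiol reaction; substrates H3(1-25) 75uM and acetyl-CoA 70uM, GCN5L2 20nM, 20 min incubation at room temperature.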
VDR inhibitor = blocks the human vitamin D receptor; 400,000 compounds, 0.93% hits; Potency, µM, without a hit: max response, negative = inhibition, usual class: inhibitors; VDR-SRC2-3 peptide fluorescence polarization, 2 h; P11473
Target sequence (P11473 whole entry, looked up): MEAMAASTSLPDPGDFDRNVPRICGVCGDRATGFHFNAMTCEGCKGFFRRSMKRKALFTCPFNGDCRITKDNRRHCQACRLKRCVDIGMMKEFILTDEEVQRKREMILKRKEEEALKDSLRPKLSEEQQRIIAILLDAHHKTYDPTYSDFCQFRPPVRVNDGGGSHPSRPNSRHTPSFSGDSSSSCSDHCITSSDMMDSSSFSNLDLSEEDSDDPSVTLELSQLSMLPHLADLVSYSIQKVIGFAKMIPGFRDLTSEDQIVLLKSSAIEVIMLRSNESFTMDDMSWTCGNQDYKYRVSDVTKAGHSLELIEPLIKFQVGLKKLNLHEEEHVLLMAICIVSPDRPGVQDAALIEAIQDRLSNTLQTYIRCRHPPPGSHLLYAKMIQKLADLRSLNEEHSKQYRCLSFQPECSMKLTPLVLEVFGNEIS
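Fluorescence polarization assay of small-molecule disruption of VDR binding to coregulator peptide SRC2-3. Compounds and controls pin-transferred, then read after 2 h incubation at ambient room temperature.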
PLK1 PBD block = blocks phosphopeptide binding to human PLK1 polo-box domain | Plk1 PBD binding of FITC phosphopeptide, fluorescence polarization | AID 720504 | Potency, µM, without a hit: max response, negative = inhibition, usual class: inhibitors | 360,000 compounds, 2.8% hits; further: series mostly up to about 57 µM; nearly all actives have a fitted effect of over 65% in size
TDP1 cell noCPT = qHTS for Inhibitors of human tyrosyl-DNA phosphodiesterase 1 (TDP1): qHTS in cells in absence of CPT; AID 686978, 2013; Potency, µM (titrated, usually from 46.2 µM), for inactives: top-dose activity change, negative = growth inhibition, actives largely listed as inhibitors; DT40 Tdp1-/- hTDP1 cells, no CPT, ATP luminescence, 48 h; 420,000 compounds, 15% hits; further: nearly all actives have a fitted effect of over 55% in size
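Growth kinetics read by CellTiter-Glo luminescence after ≥48 hr at 37 °C. Cells: DT40 Tdp1-/- stably carrying human TDP1, 400 per well, compound exposure in the absence of CPT (DMSO vehicle).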
TDP1 cell CPT = DT40-hTDP1 cell growth loss with CPT. chicken DT40 Tdp1-/-;hTDP1 cells + 20 nM CPT, ATP luminescence, 48 h. Potency, µM (top dose mostly 46.2 µM), inactives show at the top dose activity change, negative = growth inhibition, actives largely listed as inhibitors. 420,000 compounds, 12% hits. AID 686979; further: nearly all actives have a fitted effect of over 55% in size
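Chicken DT40 Tdp1-/- cells complemented with human TDP1, 400 cells/well, exposed to compounds plus 20 nM camptothecin for at least 48 h at 37 C; viability read as ATP content by CellTiter-Glo luminescence.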
TDP1 inh = inhibitors of human tyrosyl-DNA phosphodiesterase TDP1; recombinant TDP1, AlphaScreen DNA substrate cleavage; AID 485290; Potency, µM (titrated, usually from 130 µM), for inactives: at the top dose activity change, negative = inhibition, actives largely listed as inhibitors; 350,000 compounds, 0.28% hits; Q9NUW8; further: nearly all actives have a fitted effect of over 40% in size
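Signal: AlphaScreen proximity between streptavidin donor and anti-FITC acceptor beads on intact substrate. Reaction: Tdp1 1 nM, substrate 15 nM final, 5 min RT after 15 min compound preincubation.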
An asterisk follows results filed as active; ? = inconclusive; . = not tested or not shown; ! = not active in a repeat; [ ] = remark or other dose. Hits are enriched below; roughly 18% of the tested compounds scored in any of these assays. The call rests on the fitted dose curve; in most records, active means well fitted curve in the direction sought with a large enough effect; inconclusive means small, poorly fitted or top-dose-only effect, or another doubt; inactive means no such curve, though single readings can be large; an effect the other way counts as inactive or inconclusive. On the % scale 0 is the no-effect control and ±100 the full control effect; potency means the concentration at half of the fitted maximal effect.

SMILES	KAT2A inh	VDR inhibitor	PLK1 PBD block	TDP1 cell noCPT	TDP1 cell CPT	TDP1 inh
CC(=O)Oc1oc(-c2ccccc2)nc1C=Nc1ccc(N(C)C)cc1	-18%	6%	-13%	?	?	0%
N#CC1=C(N)SC2(CCCCC2)SC1c1ccccc1 (centres undefined)	?	-29%	21µM*	-27%	-17%	4%
Cc1ccc(C(=O)N2N=C(c3ccccc3O)CC2c2ccccc2)cc1 (centres undefined)	3%	25%	-5%	21µM*	?	.
CCCNc1nc2c(c(=O)n(C)c(=O)n2C)n1CCc1ccccc1	-9%	-10%	0%	7.1µM*	5µM*	2%
COc1cc(C2NC(=O)C(C#N)=C(S)N2c2ccc(C)cc2)ccc1OC(C)C (centres undefined)	-3%	28µM*	?	-22%	?	?
CCOC(=O)CC(=O)CSc1nc(-c2ccccc2)cc(-c2ccccc2)c1C#N	2%	-15%	-10%	-8%	15%	3%
CC(C)(C)OC(=O)NCc1ccc(NC(=O)c2nc[nH]c2C(=O)NCCCCNC(=O)c2[nH]cnc2C(=O)Nc2ccc(CNC(=O)OC(C)(C)C)cc2)cc1	0%	7%	4%	2.9µM*	4.1µM*	0%
CN(/N=C/c1ccc(-c2ccc([N+](=O)[O-])cc2)o1)c1ccccc1	3%	-2%	15%	-7%	-3%	10%
Cc1c(C(=O)N2CCN(Cc3ccc4c(c3)OCO4)CC2)sc2ncnc(N3CCN(c4ccccc4)CC3)c12	-11%	3%	1%	4.6µM*	?	6%
CC(NC(=O)c1cc2c(s1)CS(=O)(=O)C2)c1ccccc1 (centres undefined)	1%	-21%	3%	-10%	-6%	4%
Cc1nc(C)c(C(=O)NNS(=O)(=O)c2ccc3ccccc3c2)s1	-2%	-5%	-1%	23µM*	?	-2%
CCCCn1c(O)c(N=NC(=O)c2ccncc2)c2cc(Br)ccc21	-2%	0%	-3%	?	?	5%
CCCN1CNc2c(c(=O)[nH]c(=S)n2CCc2ccc(C)c(C)c2)C1	.	?	.	?	?	1%
NS(=O)(=O)c1cccc2c1c([N+](=O)[O-])cc1[nH]c(=O)c(=O)[nH]c12	?	-26%	.	-5%	6%	.
O=[N+]([O-])c1ccc(Sc2cccc3cccnc23)c2cccnc12	-6%	-6%	-16%	26µM*	18µM*	8%
COc1cc(=O)n2c(c1C(=O)NCc1nccs1)CCN(Cc1ccccc1F)CC2	.	.	.	-14%	-3%	.
Cc1ccc2nc(-c3ccccc3)cc(C(=O)NCC3CCCO3)c2c1 (centres undefined)	-4%	2%	1%	?	-24%	0%
Cc1ccc(C)c(Cn2nnc3c(=O)[nH]c(C4CCN(S(=O)(=O)c5ccc(S(=O)(=O)N(C)C)cc5)CC4)nc32)c1	-5%	2%	-8%	?	18µM*	0%
COc1ccc(C(C(=O)NC2CCCCC2)n2c(=O)c(-c3ccco3)nc3ccccc32)cc1 (centres undefined)	.	.	-18%	26µM*	?	.
Cc1ccc(N/N=C(\C#N)C(=O)c2ccsc2)cc1	-10%	-7%	-16%	?	?	9%
CCCCCCCCCCCCCCC(O)C[N+](C)(CCO)CCO (centres undefined)	.	-1%	-23%	3.7µM*	2.3µM*	.
CCOC(=O)Cc1cc(=O)[nH]c(Nc2nc3ccccc3o2)n1	-9%	6%	1%	?	?	4%
O=C(Nc1ccc2c(c1)OCO2)c1cc(C2CCCCN2C(=O)c2ccccc2)on1 (centres undefined)	.	.	1%	9.2µM*	13µM*	.
O=S(=O)(Nc1cccc2cccnc12)c1ccc(S(=O)(=O)N2CCCC2)cc1	-3%	-3%	0%	13µM*	16µM*	11%
COc1ccccc1Cn1cc(C(=O)c2ccc(Cl)cc2)c(=O)c2cc3c(cc21)OCCO3	-1%	11%	.	?	?	3%
SMILES	KAT2A inh	VDR inhibitor	PLK1 PBD block	TDP1 cell noCPT	TDP1 cell CPT	TDP1 inh
O=[N+]([O-])c1ccccc1NS(=O)(=O)c1ccccc1	.	.	2%	-27%	-11%	.
Cc1cccc2cc(CN(C(=O)c3ccc(N4CCCCC4)cc3)C3CC3)c(N3CCC(O)CC3)nc12	.	.	.	-24%	-1%[9.04 µM]	.
COc1cccc(N2CCN(C(=O)c3cnc4c(-c5ccccc5)c(C)nn4c3C)CC2)c1	-3%	-2%	.	?	15µM*	8%
CCOc1ccc(-c2cc(NC(=O)Nc3ccccc3Cl)c(C(=O)OC)s2)cc1	2%	4%	.	?	?	-3%
Cc1cccc(OCC(=O)Nc2ccccc2N2CCN(C(=O)C(C)C)CC2)c1C	0%	-1%	-5%	?	21µM*	0%
O=C(Nc1ccccc1)Nc1nc(-c2ccc(F)cc2)cs1	-3%	-26%	-9%	4.1µM*	4.1µM*	-4%
O=C(CCl)N1N=C(c2cccs2)CC1c1ccco1 (centres undefined)	-2%	-8%	-18%	2.9µM*	2.9µM*	0%
Cc1ccc(NC(=O)COc2ccc(-n3cnnn3)cc2)cc1C	3%	3%	-3%	7%	16%	2%
Cc1ccc(-c2nc3[nH]c(=O)cc(NC(=O)C(C)C)n3n2)cc1	-1%	?	27µM*	?	?	1%
COc1ccc(Nc2c3c(nc4ccccc24)CCC3)cc1	-5%	?	-3%	21µM*	?	.
CCOC(=O)C1=C(COC(=O)/C=C/c2ccc(OC)c(OC)c2)NC(=O)NC1C (centres undefined)	-2%	-1%	-9%	?	-27%	0%
Cc1ccccc1C(=O)/C=C1/SCC(=O)N1C	-4%	6%	1%	3%	-4%	4%
COc1cc2c(=O)n(Cc3ccccc3Cl)c(=O)n(CC(=O)Nc3ccc(C)c(C)c3)c2cc1OC	-5%	-16%	.	7.3µM*	1.8µM*	-4%[12.3 µM]
Cc1cc2nc(-c3ccc(F)cc3)c(Cc3cccc(Cl)c3)n2c(C)c1Br	.	.	-17%	?	23µM*	.
C/C(=N/NC(=O)c1ccc(Br)o1)c1cccc(NC(=O)c2ccc(C)o2)c1	-3%	?	7.5µM*	21µM*	16µM*	8%
CCCCC#Cc1nc(NC)c2ncn([C@@H]3O[C@H](CO)[C@@H](O)[C@H]3O)c2n1	?	-3%	.	.	.	.
COc1ccccc1N1CCN(c2nc(CNC(=O)c3sc(C)nc3C)nc3ccccc23)CC1	.	.	.	5.2µM*	6.5µM*	.
